Data published in PubChem BioAssay AID1220 (Sanford-Burnham Center for Chemical Genomics, 2008).
The campaign covered roughly 190,000 compounds. About 1,300 (0.68%) were called active. For the sample, actives were picked, then their nearest neighbours and some compounds at random. A number with no mark means an inactive call. Cut-off read from the data, not from the text of the source: active = inhibition above about 50%; inactive = the rest.

These compounds were tested against Mannose-6-phosphate isomerase (Homo sapiens) (UniProt P34949) (assay: MPI inhibition at elevated mannose 6-phosphate – biochemical, fluorescence intensity, high mannose 6-phosphate, primary screen (AID 1220)). Conditions: recombinant PMI enzyme, coupled fluorescence intensity; at 20 µM; stronger effect = higher value.
Chain of Mannose-6-phosphate isomerase (Homo sapiens) (P34949 whole entry, looked up): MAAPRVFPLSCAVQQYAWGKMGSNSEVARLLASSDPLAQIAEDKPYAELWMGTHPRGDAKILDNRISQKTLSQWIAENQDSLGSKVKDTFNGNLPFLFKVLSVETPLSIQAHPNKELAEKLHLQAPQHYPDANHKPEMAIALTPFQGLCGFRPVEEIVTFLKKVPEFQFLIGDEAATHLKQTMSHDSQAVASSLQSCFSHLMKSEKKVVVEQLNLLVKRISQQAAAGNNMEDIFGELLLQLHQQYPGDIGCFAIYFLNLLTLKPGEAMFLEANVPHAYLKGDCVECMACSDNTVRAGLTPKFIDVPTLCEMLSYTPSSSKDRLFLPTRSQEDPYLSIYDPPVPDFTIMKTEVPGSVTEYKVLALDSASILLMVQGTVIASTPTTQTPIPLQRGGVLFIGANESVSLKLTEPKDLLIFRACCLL

Row | SMILES | inhibition
1 | COc1ccc(C(C)=O)cc1CC(C(=O)c1ccc(C)cc1)N(C)C (stereo unspecified) | 4.6%
2 | CCN(CC)c1ccc(N=Cc2c(O)n(CCC3=CCCCC3)c(=O)[nH]c2=O)cc1 | 58.1% (active)
3 | O=[N+]([O-])c1ccc(N2CCOCC2)c2ccncc12 | 55.8% (active)
4 | CCC(C)NC(=O)CN1C(=O)CN=C(c2ccccc2)c2ccccc21 (stereo unspecified) | -11.3%
5 | COc1ccc2c(CN3CC=C(c4ccccc4)CC3)cc(=O)oc2c1 | 14.2%
6 | CN1C(=O)N(C)C(=O)C2(Sc3ccccc3C2=O)C1=O | -1.5%
7 | CC(C)N1CCN(c2ccc(O)cc2)CC1 | 65% (active)
8 | CN(C)c1ccc(N=Cc2c(O)n(CCC3=CCCCC3)c(=O)[nH]c2=O)cc1 | 28.9%
9 | Cc1ccnc(-n2c(-c3ccco3)nc3ccccc3c2=O)c1 | 16.7%
10 | CC(C)CNC(=O)c1c(N)n(Cc2ccc3c(c2)OCO3)c2nc3ccccc3nc12 | 35.4%
11 | COC(=O)CNC(=O)c1cn(CCC#N)nc1-c1ccc(F)cc1 | -0.2%
12 | CCC(C)NC(=O)c1c(N)n(Cc2ccc3c(c2)OCO3)c2nc3ccccc3nc12 (stereo unspecified) | 61.1% (active)
13 | COc1ccccc1NC1=NCCS1 | -1%
14 | O=[N+]([O-])c1ccc(N2CCOCC2)c2cccnc12 | 36.9%
15 | COc1cccc(C2CC3C(=O)C=CC2N3Cc2ccccc2)c1 (stereo unspecified) | 61.2% (active)
16 | CCOCCCn1c(N)c(C(=O)Nc2sc3c(c2C(=O)OC)CCCC3)c2nc3ccccc3nc21 | 62.1% (active)
17 | O=C(c1ccc2c(c1)ncn2-c1ccc(F)cc1F)N1CCC2(CC1)OCCO2 | -2.9%
18 | Cc1nc2cc(-c3ccccc3)nn2c(C)c1CCC(=O)N1CCC2(CC1)OCCO2 | 12.2%
19 | CCC(=Nc1ccc(OC)cc1OC)c1c(O)n(C)c(=O)n(C)c1=O | 53.9% (active)
20 | COc1ccc(N=C(C)c2c(O)n(C)c(=O)n(C)c2=O)c(OC)c1 | -2.6%
21 | C=CCn1c(O)c(C(C)=Nc2cc(OC)ccc2OC)c(=O)[nH]c1=O | 13%
22 | CN1CCN(c2ccc([N+](=O)[O-])c3cccnc23)CC1 | 63.5% (active)
23 | CC1CN(c2ccc([N+](=O)[O-])c3cccnc23)CC(C)N1 (stereo unspecified) | 63.1% (active)
24 | Oc1ccc(/C=N/NP(=S)(c2ccccc2)c2ccccc2)c(O)c1O | 52.2% (active)

Row | SMILES | inhibition
25 | COc1ccc(N2C(=O)NC(=O)/C(=C/c3ccc4c(c3)Cc3ccccc3-4)C2=O)cc1 | -32.8%
26 | Nc1c(C(=O)NCCCc2ccccc2)c2nc3ccccc3nc2n1Cc1cccs1 | 17.4%
27 | CC(=O)c1ccc2c(c1)C1C(Cl)C(Sc3ccccc3[N+](=O)[O-])CC1C(c1ccccc1)N2 (stereo unspecified) | -67.2%
28 | COc1cccc(C(=O)C2CCCN(Cc3ccon3)C2)c1 (stereo unspecified) | 8.8%
29 | CCN1CCN(c2ccc(N)cc2)CC1 | 35.6%
30 | CCN1CCN(c2cc(N3CCCC3)c([N+](=O)[O-])cc2F)CC1 | 25.4%
31 | Cc1ccc2cc(C=C(C#N)C#N)c(Cl)nc2c1 | 57.1% (active)
32 | CCN1CCN(Cc2cc(OC)c(OC)cc2[N+](=O)[O-])CC1 | 59.2% (active)
33 | COc1ccc2ccc(O)c(CN3CC=C(c4ccccc4)CC3)c2c1 | 57.7% (active)
34 | CCC(=Nc1ccc(OC)cc1OC)c1c(O)[nH]c(=O)[nH]c1=O | 30.1%
35 | CC(C)CCOC(=O)c1c(N)n(CC2CCCO2)c2nc3ccccc3nc12 (stereo unspecified) | 5.9%
36 | Cc1cc(N2CCCC2)ccc1C=C(C#N)C#N | 7.1%
37 | CN1CCN(c2ccc(S(=O)(=O)C(F)(F)F)cc2[N+](=O)[O-])CC1 | -6.1%
38 | CN(C)[C@@H]1C(=O)C(C(N)=O)=C(O)[C@@]2(O)C(=O)C3=C(O)c4c(O)ccc(Cl)c4[C@@](C)(O)C3C[C@@H]12 (stereo partly specified) | 16.4%
39 | COc1cc(CN2CCCC(C(=O)c3sccc3C)C2)cc(Cl)c1O (stereo unspecified) | 14%
40 | CCCC1(CCC)C(=O)NC(=Nc2ccc(C)cc2)NC1=O | 2.5%
41 | CCOC(=O)C1=C(C)OC(N)=C(C#N)C12C(=O)Nc1ccc(C)cc12 (stereo unspecified) | -2.3%
42 | C=CCn1c(O)c(C(CC)=Nc2cc(OC)ccc2OC)c(=O)[nH]c1=O | 55.7% (active)
43 | CCCCCn1c(=O)c(C(=O)Nc2ccncc2)c(O)c2ccccc21 | -5.5%
44 | COc1ccc(NP(=O)(Nc2ccc(OC)cc2)Oc2ccccc2)cc1 | -1.9%
45 | CCC[N+]12CCC(CC1)C(=C(c1ccccc1)c1ccccc1)C2 | 5.9%
46 | COCCCn1c(N)c(C(=O)Nc2sc3c(c2C(=O)OC)CCCC3)c2nc3ccccc3nc21 | 24.1%
47 | CN1CCN(c2ccc(F)cc2N)CC1 | -0.9%
48 | O=C(Cn1cnc2sc3c(c2c1=O)CCCC3)NCCC(=O)N1CCC2(CC1)OCCO2 | 1.1%

Row | SMILES | inhibition
49 | COc1cc(NC(=O)CN2C3CCC2CC(O)(c2cccnc2)C3)cc(OC)c1 (stereo unspecified) | 5.3%
50 | COC(=O)CC1=C(C(=O)OC)C2(C(=O)Nc3c(C)cccc32)C(C#N)=C(N)O1 (stereo unspecified) | 4.4%
51 | CC1CN(c2ccc([N+](=O)[O-])cc2Cl)CCN1 (stereo unspecified) | 49.1%
52 | CCOC(=O)c1c(NC(=O)c2c(N)n(CCCOC)c3nc4ccccc4nc23)sc2c1CCCC2 | 24.1%
53 | CCCCCn1c(N)c(C(=O)NCCN2CCOCC2)c2nc3ccccc3nc21 | 51.4% (active)
54 | Oc1ccccc1/C=N/NP(=S)(c1ccccc1)c1ccccc1 | 10.4%
55 | CCN(CC)c1ccc(N=Cc2c(O)n(-c3ccccc3C)c(=O)[nH]c2=O)cc1 | 19.9%
56 | O=C(NC(C(Cl)Cl)N1CCOCC1)c1ccccc1 (stereo unspecified) | -6.2%
57 | O=[N+]([O-])c1ccc(N2CCNCC2)c2ncccc12 | 29%
58 | CN(C)c1ccc(C=C(C#N)C#N)cc1 | -8.3%
59 | CN1CCN(c2ccc(S(C)(=O)=O)cc2[N+](=O)[O-])CC1 | -13.1%
60 | COc1ccc(CN2CCCC(C(=O)c3sccc3C)C2)cc1O (stereo unspecified) | 1.4%
61 | CCC(C)NC(=O)c1c(N)n(CC2CCCO2)c2nc3ccccc3nc12 (stereo unspecified) | 64.3% (active)
62 | CC(=O)NC1C(OC(=O)Cc2ccccc2)OC(COC(C)=O)C(OC(C)=O)C1OC(C)=O (stereo unspecified) | -6%
63 | O=[N+]([O-])c1ccc(N2CCCCCC2)c2ncccc12 | 63.7% (active)
64 | O=C1c2ccccc2C(=O)N1Cc1nc2ccccc2c(=O)n1-c1ccc(Br)cn1 | -1.8%
65 | CC(C)C[C@H]1C(=O)N2CCCC2[C@]2(O)O[C@](NC(=O)[C@@H]3C=C4c5cccc6[nH]cc(c56)CC4N(C)C3)(C(C)C)C(=O)N12 (stereo partly specified) | 48.1%
66 | CCCCNC(=O)c1c(N)n(Cc2ccc3c(c2)OCO3)c2nc3ccccc3nc12 | 69.1% (active)
67 | O=C1C2CCN(CC2)C1Cc1ccc(OCc2ccccc2)cc1 (stereo unspecified) | 1.5%
68 | CC(=O)c1ccc2c(c1)C1C(Cl)C(Sc3ccccc3[N+](=O)[O-])CC1C(C(=O)O)N2 (stereo unspecified) | -51.9%
69 | CN(CCOc1ccc(C=C2C(=O)NC(=O)NC2=O)cc1)c1ccccn1 | -5.1%
70 | CN1C[C@H](CO)C=C2c3cccc4[nH]cc(c34)C[C@H]21 | 65.5% (active)
71 | Nc1c(C(=O)OC2CCCCC2)c2nc3ccccc3nc2n1CC1CCCO1 (stereo unspecified) | 24.9%
72 | OCC12COC3c4ccccc4C(OC1)N32 (stereo unspecified) | 5.1%

Row | SMILES | inhibition
73 | CCN(CC)CCN=Cc1c(O)n(CCC2=CCCCC2)c(=O)[nH]c1=O | 1.6%
74 | CC(C)CCNC(=O)c1c(N)n(CC2CCCO2)c2nc3ccccc3nc12 (stereo unspecified) | 23.9%
75 | Cc1ccnc(-n2c(-c3ccccc3)nc3ccccc3c2=O)c1 | 15.9%
76 | Cc1cc(OCc2nn[nH]n2)c2c3c(c(=O)oc2c1)CCCC3 | -9.2%
77 | COc1cccc(NC(=O)CN2CC(c3ccccc3)CC2=O)c1 (stereo unspecified) | -4.8%
78 | CN1CCN(S(=O)(=O)c2cnc(Cl)c(Br)c2)CC1 | 10.5%
79 | CC(C)[C@H]1C(=O)N2CCC[C@H]2[C@]2(O)O[C@](NC(=O)[C@@H]3C=C4c5cccc6[nH]cc(c56)C[C@H]4N(C)C3)(C(C)C)C(=O)N12 | 0.6%
80 | CCSc1cc(C2C(C#N)=C(N)Oc3n[nH]c(C)c32)c(C)o1 (stereo unspecified) | -0.6%
81 | CCN(CC)P(=S)(c1c(C)nc2ccccn12)c1c(C)nc2ccccn12 | -6.3%
82 | C=CCn1c(O)c(C=Nc2ccc(N(CC)CC)cc2)c(=O)[nH]c1=O | 4%
83 | O=C(CN1CCOCC1)NCC(=O)Nc1ccc(Br)cc1C(=O)c1ccccc1 | -0.3%
84 | CCCCn1c(N)c(C(=O)NCCN2CCOCC2)c2nc3ccccc3nc21 | 48.6%
85 | CC(C)OCCCNC(=O)c1c(N)n(CC2CCCO2)c2nc3ccccc3nc12 (stereo unspecified) | 22.1%
86 | CN1C(=O)C(Cc2cccc3ccccc23)C(=O)N(C)C1=O | -9.1%
87 | COC(=O)c1c(N)n(Cc2ccc(OC)cc2)c2nc3ccccc3nc12 | 0.2%
88 | CCC(C)OC(=O)c1c(N)n(Cc2cccs2)c2nc3ccccc3nc12 (stereo unspecified) | 8.2%
89 | COc1ccc(P2(=O)Nc3ccccc3N2)cc1 | 52.2% (active)
90 | Oc1ccc(/C=N/NP(=S)(c2ccccc2)c2ccccc2)cc1 | 8.7%
91 | O=[N+]([O-])c1ccc(N2CCCC2)c(F)c1Br | 8.1%
92 | COc1ccc(OC)c(N2C(=O)NC(=O)C3(Cc4cc(C)ccc4N(C)C3)C2=O)c1 (stereo unspecified) | -2.8%
93 | CNc1cc(N2CCN(C)CC2)ccc1[N+](=O)[O-] | 28.3%
94 | c1cncc(C2CCCCN2Cc2ccc3c(c2)OCO3)c1 (stereo unspecified) | 4.9%
95 | CCOc1ccccc1-n1c(O)c(C=NCCCN(CC)CC)c(=O)[nH]c1=O | -2.3%
96 | CCCCn1c(O)c(C(CC)=Nc2ccc(OC)cc2OC)c(=O)[nH]c1=O | 17.6%
